Bioassay records: PubChem BioAssay, several laboratories
This is a sample that favours compounds with a hit; in the whole collection about 3.7% have one here.
GPR7 antag: GPR7 receptor antagonists, primary screen, cell-based, fluorescence, single concentration | Neuropeptides B/W receptor type 1 (Homo sapiens), P48145 | GPR7-expressing cells, fluorescence antagonist assay | inhibition, % at 4.4 µM | 290,000 tested, 1.1% active; in the data active means inhibition above about 16%, passing the limit was not always enough;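 further: cells stimulated with the agonist NPW; 0% = agonist with vehicle and 100% = vehicle without agonist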
CHT inh: inhibitors of human choline transporter CHT. High affinity choline transporter 1 (Homo sapiens), Q9GZV3. CHT-expressing cells, membrane potential dye, choline response; stronger effect = lower value. B-score at 10 µM. 310,000 tested, 0.86% active. AID 488975, 2010;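 active means B-score over 3 SD under the library average, and starting fluorescence ratio not unusually high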;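 further: choline stimulus applied at its EC90 after an EC20 pre-addition; B-score computed on integrated fluorescence ratio after choline addition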
ANO1 block: TMEM16A chloride channel inhibitors, primary screen, cell-based, HTS; Anoctamin-1 (Mus musculus), Q8BHY3; HEK293 TMEM16A/YFP iodide influx fluorescence, ionomycin; normalized B-score (activity score, 25-100; higher = stronger inhibition) at 10 µM; 310,000 tested, 1.2% active; AID 588511, 2011;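 active means ratio plate-corrected score three or more library SD toward inhibition, starting fluorescence score within five deviations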;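 further: score derived from kinetic fluorescence span divided by baseline fluorescence per well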
Target sequence (Q8BHY3 whole entry, looked up): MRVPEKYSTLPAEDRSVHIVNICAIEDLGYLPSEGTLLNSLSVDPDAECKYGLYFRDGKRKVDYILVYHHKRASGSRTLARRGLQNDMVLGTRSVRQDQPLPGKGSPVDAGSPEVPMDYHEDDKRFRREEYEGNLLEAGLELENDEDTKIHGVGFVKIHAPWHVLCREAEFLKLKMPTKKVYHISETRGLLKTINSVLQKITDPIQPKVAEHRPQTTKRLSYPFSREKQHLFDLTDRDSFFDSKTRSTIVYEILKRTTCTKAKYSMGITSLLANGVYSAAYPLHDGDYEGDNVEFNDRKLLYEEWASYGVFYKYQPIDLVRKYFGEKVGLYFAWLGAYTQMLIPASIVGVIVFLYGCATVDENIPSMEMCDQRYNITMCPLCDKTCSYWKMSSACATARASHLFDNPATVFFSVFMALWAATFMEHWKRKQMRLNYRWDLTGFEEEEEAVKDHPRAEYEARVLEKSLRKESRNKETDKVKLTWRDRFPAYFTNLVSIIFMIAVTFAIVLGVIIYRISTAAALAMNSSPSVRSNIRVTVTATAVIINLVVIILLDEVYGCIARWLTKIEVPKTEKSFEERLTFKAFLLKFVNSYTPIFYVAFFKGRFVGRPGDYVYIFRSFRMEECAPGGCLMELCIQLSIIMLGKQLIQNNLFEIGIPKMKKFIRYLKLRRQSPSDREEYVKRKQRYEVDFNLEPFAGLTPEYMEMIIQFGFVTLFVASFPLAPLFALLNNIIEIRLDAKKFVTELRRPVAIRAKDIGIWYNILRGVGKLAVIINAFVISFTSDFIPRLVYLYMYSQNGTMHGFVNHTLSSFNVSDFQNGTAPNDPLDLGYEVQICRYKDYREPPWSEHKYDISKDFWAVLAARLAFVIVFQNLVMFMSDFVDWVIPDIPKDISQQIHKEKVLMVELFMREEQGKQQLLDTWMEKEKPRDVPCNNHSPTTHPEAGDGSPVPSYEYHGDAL
CHT PAM: CHT positive allosteric modulators, primary screen, cell-based, membrane potential dye, choline EC20; CHT-expressing cells; stronger effect = higher value; LV-AA mutant CHT in HEK293 cells; B-score at 10 µM; 310,000 tested, 0.49% active; AID 488977, 2010;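 active means initial fluorescence not abnormally high and integrated response B-score, plate-corrected, over 3 SD above library mean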
TMEM16A act: TMEM16A chloride channel activators or potentiators, primary screen, cell-based, HTS; Anoctamin-1 (Mus musculus), Q8BHY3; HEK293 TMEM16A/YFP-H148Q/I152L, iodide quench fluorescence; stronger effect = lower value; B-score at 10 µM; 340,000 tested, 0.3% active;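 active means fluorescence-ratio B-score plate-corrected deviation score at least 3 library SD below zero, with starting fluorescence score within 5 deviations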;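 further: channel opened by trigger with iodide after compound preincubation; score built on the fluorescence ratio of max minus min over baseline; more negative score means more quench and so TMEM16A activation or potentiation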
Kir21 inh: inhibitors of mouse Kir2.1 inward-rectifier potassium channel | HEK293-Kir2.1, FluxOR thallium flux fluorescence; stronger effect = lower value | B-score at 10 µM | 310,000 tested, 0.85% active | AID 1672, 2009;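 active means fluorescence ratio B-score at or below minus 3 SD of library scores, with starting-brightness B-score within 2 SD, cut at about -4.2 in these data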;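 further: channel flux triggered by added potassium and thallium sulfate stimulus; B-score of peak minus minimum fluorescence over baseline after thallium stimulus; more negative B-score means stronger Kir2.1 block with less thallium influx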
The depositor's hits bear a star; i = inactive; . = no result given; ! = a repeat was not active.

SMILES	GPR7 antag	CHT inh	ANO1 block	CHT PAM	TMEM16A act	Kir21 inh
O=C(CCC1CCCN(C(=O)c2ccccc2Cl)C1)N1CCN(c2ccccn2)CC1 (stereo not drawn)	8	i	i	i	i	-0.01
NS(=O)(=O)c1ccc(NC(=O)CN2CCCN(S(=O)(=O)c3ccc(F)cc3)CC2)cc1	4	i	i	i	-7.8*	0.22
C[n+]1c(-c2ccccc2)cc2c(=Cc3ccc([N+](=O)[O-])cc3)c3ccccc3n21	.	.	.	.	i	.
COc1ccc(-c2nc(CN3CCC(C(=O)NC4CC4)CC3)c(C)o2)cc1OC	1	i	i	i	i	0.33
Cc1cccc(S(=O)(=O)Nc2ccc(-n3c(C)nc4ccccc4c3=O)cc2)c1	.	i	i	i	i	-1.2
Cc1cnc(NC(=O)c2ccc3c(c2)OCCO3)s1	.	.	.	.	i	.
NNS(=O)(=O)c1ccc(N2CCCC2=O)c([N+](=O)[O-])c1	0	i	i	i	i	-0.4
COC(=O)[C@H](CC(C)C)NCc1cccc(CN[C@@H](CC(C)C)C(=O)OC)c1	-8	i	i	i	i	-4.3*
COc1ccccc1NC(=S)NCCc1c[nH]c2ccccc12	-1	i	i	i	i	-6.3*
Cc1cc(N(C)C(=O)c2ccc3c(c2)S(=O)(=O)c2cc(Cl)ccc2C3=O)c(C(F)(F)F)o1	.	.	.	.	i	.
Cc1c(C#N)c(=O)c(-[n+]2ccccc2)c([S-])n1-c1ccc(Cl)cc1	-9	i	i	i	i	2.2
CN(CC(=O)Nc1ccccc1N1CCOCC1)S(=O)(=O)c1ccc(F)cc1	8	i	25*	i	i	-0.01
O=C(O)c1cc(-n2[nH]c(=O)c3ccccc3c2=O)ccc1Cl	-9	i	i	i	i	-0.93
Cc1ccc(C2CC(=O)NC(SCc3ccccc3)=C2C#N)cc1 (stereo not drawn)	-2	i	i	i	i	-4.3*
COc1cccc(-c2coc3c(C)c4oc(=O)c(CCC(=O)O)c(C)c4cc23)c1	-29	i	100*	i	i	-0.41
Cc1cccc(C(C)C)c1NC(=O)Cc1ccc(S(=O)(=O)N2CCOCC2)s1	.	i	i	i	i	-0.43
CCc1ccc(OCC(=O)NNC(=O)c2ccc(NC(=O)C3CC3)cc2)cc1	-4	i	i	i	i	-0.07
Cc1oc2c(c1C(=O)c1ccc(Cl)cc1)C(=O)C(=O)c1ccccc1-2	28*	.	.	.	i	-0.37
O=C1CSC(c2ccccc2)N1CCc1ccccc1 (stereo not drawn)	-13	i	i	i	i	-4.2*
O=C(/C=C/c1cc(Br)ccc1O)c1ccco1	13	i	i	i	i	-5.9*
N#C/C(=C\c1ccc(C(=O)O)cc1)c1nc2sc3c(c2c(=O)[nH]1)CCCC3	-9	.	.	.	i	.
O=C(Cc1cc(=O)[nH][nH]1)N/N=C/c1c(Cl)cccc1Cl	-6	i	i	i	i	-4.3*!
Cc1cccc(NS(=O)(=O)c2cccc(C(=O)NCCCN3CCOCC3)c2)c1	.	i	i	i	i	-0.8
N#CC1=C(N)NC(SCc2ccccc2)=C(C#N)C12CCCC2	-20	i	i	i	-5.1*	-3.4
Oc1ccc(Nc2nc(NCC3CCCO3)c3ccccc3n2)cc1 (stereo not drawn)	-11	.	.	.	i	-7.8*
SMILES	GPR7 antag	CHT inh	ANO1 block	CHT PAM	TMEM16A act	Kir21 inh
CCOc1cccc(C(=O)Nc2ccccc2N2CCN(C(=O)C(C)C)CC2)c1	9	-5.7*	i	i	i	-0.02
CC(C)(C)c1ccc(-c2noc(-c3ccc4c(c3)CCO4)n2)cc1	-13	i	i	i	i	-0.11
Cc1ccc(-c2nnc(N3CCCCC3)c3ccccc23)cc1	-10	i	i	i	i	0.41
COCCSc1ccccc1C(=O)NCC1CCCO1 (stereo not drawn)	-8	i	i	i	i	-0.03
O=C(COC(=O)c1ccccc1NS(=O)(=O)c1ccc(Cl)cc1)NCc1ccccc1	-2	i	100*	i	i	-1.9
N#Cc1c(/N=C/c2ccco2)sc2c1CCC2	-14	i	i	i	i	-0.24
Cn1nc(C(F)(F)F)c(-c2ccccc2)c1NC(=O)CCC(=O)O	-8	i	i	i	i	0.91
O=C(COC(=O)c1ccco1)Nc1ccc([N+](=O)[O-])cc1Cl	.	.	.	.	-26*	.
COc1ccc(C(C)NCCC(c2ccc(OC(C)C)cc2)c2ccccc2OC)cc1 (stereo not drawn)	23	i	i	7.7*	i	-6.6*
C=CC[n+]1ccc(/C=C2\C=Cc3cc(C)ccc3N2CC)c2ccccc21	26*	.	.	.	i	.
CC(=O)O[C@H]1C[C@@]2(C)[C@@H](C[C@@H](O)[C@H]3[C@@]4(C)CC[C@@H](O)[C@@H](C)[C@@H]4CC[C@@]32C)/C1=C(\CCC=C(C)C)C(=O)O	.	i	i	i	i	-0.41
O=[N+]([O-])c1cc(-c2ccc(/C=N/n3cnnc3)o2)ccc1Cl	-10	i	i	6.5*	i	1.4
COc1ccc2cc(C(N)=O)c(=Nc3ccc(C)cc3)oc2c1	-16	i	i	i	-7.7*	0.82
COc1ccc(Nc2c3c(nc4ccccc24)CCC3)cc1	20	i	i	i	i	-12*
CCOC(=O)N1CCN(C(=O)COc2cc(=O)n(C)c3ccccc23)CC1	-17	i	25*	i	i	-0.32
O=[N+]([O-])c1ccc(S(=O)(=O)c2ccccc2)nc1	32	i	i	i	i	-8.1*
CCn1ncc(Br)c1C(=O)Nc1cc([N+](=O)[O-])ccc1C	-5	i	i	i	i	0.02
CC(=O)CSc1ccc(C(=O)O)cn1	3	i	i	i	i	-0.79
CCC(Oc1ccccc1)C(=O)Nc1ccccc1N1CCCCC1 (stereo not drawn)	-48	i	i	i	i	-0.15
COCCNC(=O)/C(C#N)=C/c1ccc(OC(=O)c2cccs2)c(OC)c1	-5	.	.	.	i	-6*
CN(C)CCCNC(=O)/C(=C\C=C\c1ccccc1)NC(=O)c1ccc([N+](=O)[O-])cc1	-6	i	i	i	i	-0.9
CC1Oc2cc3oc4c(O)c(O)ccc4c(=O)c3c(O)c2C1(C)C (stereo not drawn)	.	i	100*	i	i	2.6
CN(Cc1nc(-c2ccc(Cl)cc2)no1)C(=O)c1ccc2c(c1)OCO2	.	i	25*	i	i	0.06
Cc1ccc(-c2nn(-c3ccccc3)cc2/C=N/NC(=O)c2ccc(Br)o2)cc1	-19	i	100*	i	i	.
